Assay [1] is described as follows: qHTS assay to identify small molecule agonists of the estrogen related receptor signaling pathway with the pleiotropic PPARgamma coactivator (PGC) (AID 1224823). The text has this: National Center for Advancing Translational Sciences [NCATS]
NIH Chemical Genomics Center [NCGC]
U.S. Environmental Protection Agency [EPA]
National Institutes of Environmental Health Sciences [NIEHS]
National Toxicology Program [NTP]
Estrogen related receptors (ERRs), the first orphan nuclear receptors discovered, play an important role in the control of cellular energy metabolism. ERRs are required for high-energy production in response to the environmental challenges. The pleiotropic PPARgamma coactivator (PGC) is a major partner of ERR and a key regulator in energy homeostasis. Together they have been implicated in the etiology of metabolic disorders such as Type 2 diabetes and metabolic syndrome. ERR-alpha was also identified as an adverse marker for breast cancer progression; ERR-alpha-positive tumors have a poor prognosis. To screen and to identify environmental compounds that perturb the PGC/ERR signaling pathways could provide valuable information for potential therapeutic or preventive measures in the treatment of metabolic disease. For identifying PGC/ERR agonists, PGC/ERR cell line (provided by NTP) has been used to screen LOPAC library.
The PGC/ERR cells were dispensed at 2,000 cells/5 ul/well in 1536-well white plates using a Multidrop dispenser. After the assay plates were incubated at a 37 C/5% CO2 incubator for 6 hours, 23 nL of compounds dissolved in DMSO, positive and negative controls or DMSO only was transferred to the assay plate by a pin tool. The plates were incubated at 37 C for 18 hours. 4 ul/well of One-Glo reagent was added into the assay plates using a Flying Reagent Dispenser. After 30 min incubation at room temperature, the luminescence intensity in the plates was measured using a ViewLux plate reader.

A short description of assay [2]: qHTS assay to identify small molecule antagonists of the estrogen related receptor (ERR) signaling pathway from Tox21 library - cell viability counter screen (AID 1224834). Note: nearly all actives have a fitted effect of over 30% in size. In outline:
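Cytotoxicity of test substances is gauged in the same ERR cells used for the antagonist screen, after 17.5 h of compound treatment at 37 C, by CellTiter-Fluor fluorescence measured after 30 min.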

Assay [3] concerns the target Luciferin 4-monooxygenase (Photinus pyralis) (UniProt P08659). Description: qHTS assay to identify small molecule inhibitors of firefly luciferase (AID 1224835). For activity change, negative = inhibition: series mostly up to about 120 µM. Note: nearly all actives have a fitted effect of over 25% in size. Note: potency is the fitted concentration of half-maximal effect. An outline of the steps:
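Inhibition of purified Photinus luciferase is measured by luminescence. Substrate levels (D-luciferin, ATP) sit at their KM values. Each compound is tested in a concentration series.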

Assay [4] is described as follows: qHTS assay to identify small molecule agonists of the constitutive androstane receptor (CAR) signaling pathway - cell viability counter screen (AID 1224836). Note: series mostly up to about 92 µM; nearly all actives have a fitted effect of over 45% in size. In outline: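 Using CellTiter-Fluor, viability of HepG2 cells harbouring hCAR and CYP2B6-2.2kb was measured following 23 h incubation with a 15-concentration compound series plus PK11195 (0.75 uM final).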

Assay [5] can be described thus: qHTS assay to identify small molecule antagonists of the constitutive androstane receptor (CAR) signaling pathway - cell viability counter screen (AID 1224837). Note: series mostly up to about 92 µM; nearly all actives have a fitted effect of over 45% in size. An outline of the steps: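 Multiplexed cytotoxicity read-out for the CAR antagonist screen: double-stable HepG2-CYP2B6-hCAR cells co-treated with 50 nM CITCO (final) and compound over 15 concentrations, incubated 23 hr, then assessed by CellTiter-Fluor fluorescence.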

In assay [6] the target is Nuclear receptor subfamily 1 group I member 3 (Homo sapiens) (UniProt Q14994). Description: qHTS assay to identify small molecule agonists of the constitutive androstane receptor (CAR) signaling pathway (AID 1224839). For activation: series mostly up to about 92 µM. Note: nearly all actives have a fitted effect of over 15% in size. Note: potency is the fitted concentration of half-maximal effect. In outline:
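Double-stable HepG2 cells (hCAR, CYP2B6-2.2kb) seeded 4 h before compound addition. Exposure 24 h with 0.75 uM PK11195 final. Luciferase detected by ONE-Glo.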

Assay [7] is described as follows: qHTS assay to identify small molecule antagonists of the estrogen related receptor signaling pathway with the pleiotropic PPARgamma coactivator (PGC) from Tox21 10K library - cell viability counter screen (AID 1224840; active = well fitted cell-killing curve with a large enough effect in the repeat runs, not every such curve was filed as active; note: nearly all actives have a fitted effect of over 40% in size). In outline: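 Step one, plate 2,000 PGC/ERR cells per well; step two, incubate 6 h at 37 C/5% CO2; step three, pin-transfer compounds; step four, incubate 17.5 h; step five, add CellTiter-Fluor and read fluorescence after 30 min.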

Assay [8] can be described thus: qHTS assay to identify small molecule antagonists of the estrogen related receptor signaling pathway with the pleiotropic PPARgamma coactivator (PGC) from Tox21 10K library (AID 1224841; call rule not given here; note: series mostly up to about 92 µM; actives are mostly falling curves and most rising ones were filed inactive; nearly all actives have a fitted effect of over 50% in size). An outline of the steps: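 Antagonism in this quantitative HTS is taken from loss of luciferase signal in PGC/ERR cells. Cells (2,000/well) are treated with compounds in DMSO after a 6 h settling period and read by One-Glo luminescence after 18 h.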

A short description of assay [9]: qHTS assay to identify small molecule agonists of the estrogen related receptor signaling pathway with the pleiotropic PPARgamma coactivator (PGC) from Tox21 10K library (AID 1224842). Note: nearly all actives have a fitted effect of over 15% in size. In outline:
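Luminescence from One-Glo (30 min, room temperature) measured after PGC/ERR cells had 18 h at 37 C with pinned compound (23 nL in DMSO). Cells had been seeded at 2,000 per well and pre-incubated 6 h.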

Assay [10] deals with Nuclear receptor subfamily 1 group I member 3 (Homo sapiens) (UniProt Q14994). As to the kind of experiment: qHTS assay to identify small molecule antagonists of the constitutive androstane receptor (CAR) signaling pathway (AID 1224838). Note: nearly all actives have a fitted effect of over 40% in size. An outline of the steps: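 Compounds were titrated across 15 concentrations onto HepG2 cells double-stably expressing hCAR and a CYP2B6-2.2kb reporter, together with 50 nM CITCO (final). After 24 h at 37 C, luciferase activity was measured by luminescence.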
Nuclear receptor subfamily 1 group I member 3 (Homo sapiens), sequence (Q14994 whole entry, looked up): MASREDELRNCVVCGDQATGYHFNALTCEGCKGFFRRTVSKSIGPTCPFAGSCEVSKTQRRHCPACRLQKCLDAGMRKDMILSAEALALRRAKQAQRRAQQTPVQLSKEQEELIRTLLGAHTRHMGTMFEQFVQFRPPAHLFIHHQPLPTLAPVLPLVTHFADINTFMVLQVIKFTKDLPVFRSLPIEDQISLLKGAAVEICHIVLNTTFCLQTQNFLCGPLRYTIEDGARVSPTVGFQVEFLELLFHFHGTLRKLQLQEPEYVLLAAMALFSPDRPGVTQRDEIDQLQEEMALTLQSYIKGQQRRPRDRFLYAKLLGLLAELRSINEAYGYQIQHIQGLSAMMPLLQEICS

Where “and” joins values, the source holds several entries; their conditions need not be identical. Equal entries are not always repeated. Results filed as inconclusive are left out. Where a structure was tested more than once in an assay, its records may differ in their call. Calls of active or inactive are those of the source. Unless noted, calls come from the whole dose curve; as a rule, active = well fitted curve in the direction sought with a large enough effect in the repeat runs; inconclusive = weak or mixed curves; inactive = no such curve, though single readings can be large; an effect the other way counts as inactive or inconclusive.
% is set by controls: 0 for no effect and ±100 for the full control effect.

Luciferin 4-monooxygenase (Photinus pyralis), sequence (P08659 whole entry, looked up): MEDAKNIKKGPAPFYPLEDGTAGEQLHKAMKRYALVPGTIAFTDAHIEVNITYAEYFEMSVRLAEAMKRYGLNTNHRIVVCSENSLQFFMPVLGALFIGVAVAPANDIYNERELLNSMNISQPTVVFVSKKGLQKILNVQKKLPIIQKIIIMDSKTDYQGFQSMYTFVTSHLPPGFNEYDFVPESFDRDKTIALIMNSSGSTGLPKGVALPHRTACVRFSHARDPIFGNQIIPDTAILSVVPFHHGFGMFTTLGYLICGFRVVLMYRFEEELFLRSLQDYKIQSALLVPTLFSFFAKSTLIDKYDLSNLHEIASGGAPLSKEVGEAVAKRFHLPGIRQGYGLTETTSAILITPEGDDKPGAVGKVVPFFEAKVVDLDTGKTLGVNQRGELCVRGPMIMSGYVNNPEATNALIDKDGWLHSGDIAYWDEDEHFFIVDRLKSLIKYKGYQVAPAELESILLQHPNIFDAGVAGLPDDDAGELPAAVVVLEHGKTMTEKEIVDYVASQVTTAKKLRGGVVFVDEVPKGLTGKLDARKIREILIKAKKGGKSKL

Consider `Cn1c(CCCC(=O)O)nc2cc(N(CCCl)CCCl)ccc21`, for which the outcome in assay [1] was inactive. For the same molecule, the Potency result in assay [2], in assay [3], in assay [4], in [5], in [6] and in assay [7] was “inactive” throughout. Also, the Potency entry in assay [8] and in [9] was “inactive” in each case.

As for `O=C(O)c1c(Cl)ccc2cc(Cl)cnc12`, the Potency entry in [2], in assay [3], in [4], in assay [5], in [10] and in [6] was “inactive” each time. The Potency entry in [7] is “inactive”.

For `CCC(=O)OC1(c2ccccc2)CCN(C)CC1`, the Potency entry in assay [2], in assay [3], in assay [4], in [5], in assay [10] and in assay [6] was “inactive” throughout. Besides, the Potency entry in assay [7] was “inactive”.

With `O=c1[nH]c2ccccc2n1C1CCNCC1`, the Potency entry in [2], in [3], in assay [4], in assay [5], in assay [10] and in [6] was “inactive” in each case. Moreover, the Potency result in assay [7] was “inactive”.

As for `CC(C)(C)c1cc(O)ccc1O`, the Potency entry in assay [2], in assay [4], in assay [5], in [10] and in assay [7] was “inactive” each time. Besides, the Potency in [3] is 71 µM (active) and inactive; in assay [6], 54.5 µM (active) and 61.1 µM (active).

In the case of `CCNc1nc(NCC)nc(SC)n1`, the Potency result in assay [2], in assay [3], in assay [4], in assay [5], in [10] and in assay [6] was “inactive” in each case. The Potency result in assay [7] is “inactive”.

Turning to `CON(C)C(=O)Nc1ccc(Br)c(Cl)c1`, the Potency entry in assay [2], in assay [4], in assay [5], in assay [10], in [7] and in [8] was “inactive” each time. Also, in assay [9], the Potency entry was “inactive”. The Potency was 39.9 µM (active) in assay [3] and 48.6 µM (active) in assay [6].

As to `CC(C)[N+](C)(CCC(C(N)=O)(c1ccccc1)c1ccccc1)C(C)C`, the Potency result in assay [2], in assay [3], in assay [4], in [5], in [10] and in [6] was “inactive” in each case. Further, the Potency result in assay [7], in [8] and in assay [9] was “inactive” in each case.

As for `CCN(CC)CCOC(=O)C(O)(c1ccccc1)c1ccccc1`, the Potency result in [2], in assay [3], in [4], in [5], in assay [10] and in assay [6] was “inactive” each time. Besides, the Potency entry in assay [7], in assay [8] and in assay [9] was “inactive” in each case.

Consider `ClC(Cl)(Cl)Cl`, for which the Potency entry in assay [2], in [3], in assay [4], in assay [5], in [10] and in [6] was “inactive” in each case. Also, the Potency entry in [7], in assay [8] and in assay [9] was “inactive” each time.

On to `CS(=O)(=O)c1ccc(C(=O)C2C(=O)CCCC2=O)c(Cl)c1COCC(F)(F)F`, for which the Potency result in assay [2], in assay [3], in assay [4], in assay [5], in assay [10] and in [6] was “inactive” in each case. Also, the Potency result in [7], in [8] and in [9] was “inactive” throughout.

Consider `c1cncc([C@@H]2CCCCN2)c1`, for which the Potency result in assay [2], in assay [3], in assay [4], in assay [5], in assay [10] and in [7] was “inactive” in each case.

In the case of `NC(=O)CS(=O)C(c1ccccc1)c1ccccc1` (stereo not drawn), the Potency result in [2], in [3], in [4], in assay [5], in [10] and in [6] was “inactive” in each case. Moreover, the Potency result in assay [7], in assay [8] and in assay [9] was “inactive” throughout.

For the molecule `O=C(Cl)C(Cl)(Cl)Cl`, the Potency result in [2], in assay [3], in assay [4], in assay [5], in assay [10] and in assay [7] was “inactive” each time.

As for `CC(C)N(Cc1ccccc1)C(=O)C(C)(C)C`, the Potency result in [2], in [3], in assay [4], in assay [5], in [10] and in [7] was “inactive” in each case.

Consider `O=C(CCl)NCO`, for which the Potency result in assay [2], in assay [3], in assay [4], in assay [5], in [10] and in [6] was “inactive” each time. Also, the Potency result in [7], in assay [8] and in assay [9] was “inactive” throughout.

`CCC(=O)c1ccc(Cl)cc1`: the Potency entry in assay [2], in assay [3], in assay [4], in assay [5], in [10] and in assay [6] was “inactive” throughout. Further, the Potency entry in assay [7], in assay [8] and in [9] was “inactive” throughout.

Take `COc1ccc(C=O)cc1O`: the Potency entry in [2], in [3], in assay [4], in assay [5], in assay [10] and in assay [6] was “inactive” each time. Moreover, the Potency entry in assay [7] and in assay [9] was “inactive” each time.

Regarding `CC(=O)OCC1=C(C(=O)O)N2C(=O)[C@@H](N)[C@H]2SC1`, the viability change, negative = cytotoxic was 3.81% [at 19 µM] (inactive) in assay [2], 12.6% [at 19 µM] (inactive) in assay [4] and 9.03% [at 19 µM] (inactive) in assay [7]. For the same molecule, the activity change, negative = inhibition in [3] was 5.1% [at 23.6 µM] (inactive). Further, the activity change, negative = cytotoxicity in assay [5] was 5.22% [at 19 µM] (inactive). Further, the activity, negative = inhibition is 0.319% [at 19 µM] (inactive) in assay [10] and -8.84% [at 19 µM] (inactive) in [8]. For the same molecule, the activation in assay [6] was 4.04% [at 19 µM] (inactive); in assay [9], -2.61% [at 19 µM] (inactive).

Turning to `CN(C)C1CCCCC1`, the Potency result in assay [2], in [3], in assay [4], in assay [5], in [10] and in assay [6] was “inactive” each time. In addition, the Potency result in assay [7], in assay [8] and in assay [9] was “inactive” each time.

As to `O=S1(=O)OCCO1`, the Potency entry in assay [2], in assay [3], in [4], in assay [5], in assay [10] and in assay [6] was “inactive” in each case. For the same molecule, the Potency result in [7], in assay [8] and in [9] was “inactive” throughout.

`Nc1c(Cl)c(F)nc(OCC(=O)O)c1Cl`: the Potency result in assay [2], in [3], in assay [4], in assay [5], in [10] and in assay [6] was “inactive” throughout. In addition, the Potency entry in [7], in assay [8] and in assay [9] was “inactive” throughout.

For `CCOC(=O)C(SP(=S)(OC)OC)c1ccccc1` (stereo not drawn), the Potency entry in assay [2], in [3], in assay [4], in [5], in assay [10] and in [7] was “inactive” in each case. Also, the Potency result in [8] and in assay [9] was “inactive” throughout. For the same molecule, the Potency in assay [6] is 30.6 µM (active).

Consider `Oc1ccc(Cc2ccc(O)cc2)cc1`, for which the Potency result in assay [2], in [4], in [5], in assay [10], in assay [7] and in [8] was “inactive” in each case. In addition, the Potency entry in assay [9] is “inactive”. Besides, the values for the Potency in assay [3] and in [6] were 40.2 µM (active) and 54.9 µM (active), respectively.

Regarding `CCCCCCC1CCOC1=O` (stereo not drawn), the Potency result in assay [2], in [3], in assay [4], in [5], in assay [10] and in [6] was “inactive” throughout. The Potency result in assay [7], in assay [8] and in assay [9] was “inactive” in each case.

As to `CCCC(C)(COC(N)=O)COC(N)=O`, the Potency result in [2], in assay [3], in assay [4], in [5], in assay [10] and in assay [6] was “inactive” in each case. Also, the Potency entry in assay [7], in assay [8] and in [9] was “inactive” throughout.

`CCN(CC)C1CCCCC1`: the Potency result in assay [2], in [3], in [4], in [5], in assay [10] and in assay [6] was “inactive” throughout. Also, the Potency result in assay [7], in assay [8] and in assay [9] was “inactive” in each case.

For the origin of these results see PubChem BioAssay (Tox21).
